Compounds with a hit are over-represented: about 5.7% of the library has one in this group of screens.
KB-3-1 tox = kills parental KB-3-1 adenocarcinoma cells; Potency, µM (titrated, usually from 46.1 µM), actives largely listed as cytotoxic; hit rate 1.4% among 400,000; AID 1347075; KB-3-1 viability, CellTiter-Glo ATP luminescence, 72 h; further: potency means the concentration at half of the fitted maximal effect; nearly all actives have a fitted effect of over 60% in size
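Using CellTiter-Glo luminescence, growth of non-resistant KB-3-1 adenocarcinoma cells is assessed 72 h after pin-tool compound addition at 37 °C. Normalized responses across the concentration series yield fitted curves.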
KB-V1 MDR tox = kills drug-selected multidrug resistant KB-V1 cells | hit rate 3.4% among 400,000 | KB-V1 MDR cells viability, CellTiter-Glo, 72 h | Potency, µM (top dose mostly 46.1 µM), actives largely listed as cytotoxic; further: potency means the concentration at half of the fitted maximal effect; nearly all actives have a fitted effect of over 60% in size
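KB-V1 cells (P-gp-expressing MDR subline of KB-3-1) in phenol-red-free DMEM with 10% FBS were exposed to library compounds over a concentration series for 72 h at 37 degrees C. Viability read by CellTiter-Glo luminescence; concentration-effect curves fitted after normalization.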
A549 tox-1 = kills or reduces viability of A549 cells in Nrf2 counter-screen. A549 ARE-Fluc cells, CellTiter-Fluor viability, 18-24 h. Potency, µM (doses to about 46 µM), for inactives: at the top dose activity change, negative = cytotoxicity, hits mostly inhibitors. hit rate 0.16% among 390,000. AID 504648; further: potency means the concentration at half of the fitted maximal effect
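A549 ARE-Fluc cells in 5% FBS OPTI-MEM, 5000 cells/well, rested 2 h then exposed to compounds in concentration-response for 18-24 h at 37 °C. Viability by CellTiter-Fluor fluorescence (Ex 405/Em 525) after 30 min; luciferase luminescence (BugLite, 15 min, RT) read afterwards.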
Giardia kill = Giardia lamblia killing; Giardia lamblia trophozoite viability; activity change, % at 7.66 µM, hits read low; hit rate 0.15% among 340,000; in the data active means activity change below about -80%; inconclusive means between about -30% and that limit;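 further: parasites exposed to compound for two days anaerobically before the ATP read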
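Trophozoites 100 cells/well + cpd; 48 hrs, 37 deg C, anaerobic. ATPLite 1-Step added, 15-30 min RT, luminescence read (ATP-based viability).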
Nrf2 inh = Nrf2 pathway inhibition | A549 ARE-Fluc reporter, luciferase luminescence, 18-24 h | Potency, µM (highest dose often 46 µM), for inactives: top-dose activity change, negative = inhibition, hits mostly inhibitors | hit rate 2.1% among 360,000 | AID 504444; further: potency means the concentration at half of the fitted maximal effect; nearly all actives have a fitted effect of over 60% in size
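Nrf2 activity is the BugLite luminescence, read 15 min after reagent at room temperature, following CellTiter-Fluor cytotoxicity readout (30 min, 37C). Compound titrations were applied for 18-24 h to 5000 A549 ARE_Fluc cells/well in 5% FBS OPTI-MEM.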
PI4K2A block = inhibitors of human PI4K2A | Q9BTU6 | purified PI4K2A, ADP-Glo luminescence, 1 h; stronger effect = lower value | activity change, negative = inhibition, % at 76.9 µM | hit rate 0.13% among 420,000 | AID 1346378; in the data active means activity change below about -50%; inconclusive means mostly about -30% to -49%;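 further: -100% = wells without enzyme as full effect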
Target sequence (Q9BTU6 whole entry, looked up): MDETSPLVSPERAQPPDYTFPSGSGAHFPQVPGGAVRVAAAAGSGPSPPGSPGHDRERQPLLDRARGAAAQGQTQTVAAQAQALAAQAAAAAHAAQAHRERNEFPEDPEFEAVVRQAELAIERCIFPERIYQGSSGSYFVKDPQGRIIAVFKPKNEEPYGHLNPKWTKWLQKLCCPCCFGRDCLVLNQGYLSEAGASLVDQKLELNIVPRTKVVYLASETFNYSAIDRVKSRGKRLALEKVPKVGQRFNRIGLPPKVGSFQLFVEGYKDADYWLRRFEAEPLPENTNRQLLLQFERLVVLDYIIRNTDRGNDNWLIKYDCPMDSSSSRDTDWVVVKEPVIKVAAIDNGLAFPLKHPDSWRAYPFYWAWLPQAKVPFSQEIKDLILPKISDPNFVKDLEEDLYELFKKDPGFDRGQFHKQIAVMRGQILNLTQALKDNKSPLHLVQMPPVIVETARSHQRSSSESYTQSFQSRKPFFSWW
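Compounds are screened against recombinant PI4K2A using PI as substrate and ATP, the latter dispensed at 300 microM. Reactions run one hour at ambient temperature before ADP-Glo detection; full inhibition defined by wells lacking enzyme.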
FLuc enzyme inh = counter-screen for Nrf2 inhibitors: firefly luciferase enzyme inhibition; AID 720522; hit rate 4% among 1,400; purified firefly luciferase, luminescence inhibition; Potency, µM (doses to about 57.5 µM), without a hit: at the highest dose activity change, negative = inhibition, actives largely listed as inhibitors; shares compounds with Nrf2 inh; further: potency means the concentration at half of the fitted maximal effect; nearly all actives have a fitted effect of over 65% in size
A549 tox-2 = A549 cytotoxicity, Nrf2 inhibitor counterscreen; shares compounds with Nrf2 inh; A549 ARE-Fluc cells, cytotoxicity counterscreen; Potency, µM (titrated, usually from 46.1 µM), for inactives: top-dose activity change, negative = cytotoxicity, hits mostly inhibitors; hit rate 2% among 1,400;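 further: potency means the concentration at half of the fitted maximal effect; cells exposed to compounds for 18 to 24 hours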
ARE-Fluc inh = Nrf2 inhibition confirmed, A549 ARE-luciferase; hit rate 74% among 1,400; A549 ARE-firefly luciferase reporter, luminescence; AID 720524; Potency, µM (doses to about 46.1 µM), for the others: at the highest dose activity change, negative = inhibition, usual class: inhibitors; shares compounds with Nrf2 inh; further: potency means the concentration at half of the fitted maximal effect; nearly all actives have a fitted effect of over 65% in size
* marks the source's active call; other numbers are inactive results; i = inactive; ? = inconclusive; . = no result shown; [ ] = dose if it differs, or a comment. Unless noted, the call rests on the fitted dose curve; in most records, active means well fitted curve in the direction sought with a large enough effect; inconclusive means small, poorly fitted or top-dose-only effect, or another doubt; inactive means no such curve, though single readings can be large; an effect the other way counts as inactive or inconclusive. Unless noted, on the % scale 0 is the no-effect control and ±100 the full control effect.

SMILES	KB-3-1 tox	KB-V1 MDR tox	A549 tox-1	Giardia kill	Nrf2 inh	PI4K2A block	FLuc enzyme inh	A549 tox-2	ARE-Fluc inh
CCOC(=O)N1CCN(C(=O)c2ccc(Cn3c(=S)[nH]c4cc5c(cc4c3=O)OCO5)cc2)CC1	i	?	?	21	9.2µM*	4	-22%	-9%	8.2µM*
CC(C)(C)C(=O)OC12CCCN(C1)/C(=C/c1ccccc1)C2 (centres undefined)	.	.	.	.	.	-7	.	.	.
COc1cc(/C=C2/C=Cc3ccccc32)ccc1N(C)C	?	i	.	.	.	.	.	.	.
CCC(C)Sc1nc2c(c(=O)[nH]c(=O)n2C)n1CCc1ccccc1 (centres undefined)	i	?	2%	6	.	1	.	.	.
CCc1nn2c(-c3ccccc3OC)ccnc2c1-c1ccccc1	i	i	11%	.	?	2	.	.	.
O=C(Nc1ccc(C(F)(F)F)cc1)OC1CC2CC1[C@H]1CCCCN1[C@H]2Cc1ccccc1 (some centres undefined)	.	.	.	.	.	-3	.	.	.
C[n+]1c2n(c3ccccc31)N=C(c1ccccc1)CS2	2.9µM*	i	?	-3	3.7µM*	-8	0%	-9%	.
CCCN1CNc2c(c(=O)[nH]c(=S)n2CCc2ccccc2Cl)C1	.	.	0%	16	18%	.	.	.	.
CC(=O)N1CCCc2cc(S(=O)(=O)Nc3ccc(C)c(C)c3)ccc21	.	.	-1%	.	?	.	.	.	.
Cc1ccc(-c2cc3cccc[n+]3cc2-c2ccc(C)cc2)cc1	4.6µM*	i	-17%	53	3.3µM*	-2	1%	-12%	2.6µM*
C[C@H]1[C@H](C)CC[C@]2(C(=O)O)CC[C@]3(C)C(=CC[C@@H]4[C@@]5(C)C[C@@H](O)[C@H](O)C(C)(C)[C@@H]5CC[C@]43C)[C@H]12	i	i	?	9	?	-3	.	.	.
CC1CCC(C(C)C)C(OC(=O)Cn2c(-c3ccc(F)cc3)[n+](C)c3ccccc32)C1 (centres undefined)	?	i	?	-1	8.2µM*	-1	-2%	?	9.2µM*
Cc1cccc(C(=O)Nc2ccnc(-c3ccncc3)n2)c1	i	?	?	-11	2.6µM*	2	-3%	1%	-24%
Cc1ccc(S(=O)(=O)Nc2ccc(Cl)cc2C(=O)c2ccccc2)cc1	i	?	-24%	7	5.8µM*	-6	2%	10%	-2%
CCn1c(COc2cccc(C)c2C)nnc1SCC(=O)N1CCN(c2ccc(OC)cc2)CC1	15µM*	2.3µM*	-6%	19	9.2µM*	5	-1%	-15%	8.2µM*
Cc1ccc(C[n+]2ccccc2)cc1	?	?	-9%	-8	5.2µM*	6	1%	-1%	21µM*
O=C(NCc1cccnc1)c1ccc(S(=O)(=O)N2CCCCC2)cc1	i	i	0%[1.84 µM]	-7	?	2	.	.	.
Cc1cccc(C(=O)Nc2nc(-c3nnn(-c4cc(C)ccc4C)c3C)ns2)c1	.	.	-14%	.	9.2µM*	-2	-15%	-14%	7.3µM*
CCOC(=O)c1sc(NC(=O)c2cccc(S(=O)(=O)N3CCc4ccccc43)c2)c(C#N)c1C	21µM*	i	?	7	5.8µM*	6	-18%	?	2.9µM*
COc1cccc(/C=N/n2c(N)c(S(=O)(=O)c3cccs3)c3nc4ccccc4nc32)c1OC	?	?	?	-14	3.7µM*	2	-1%	-13%	.

Screening results from PubChem.
